Assay results reported in PubChem BioAssay AID588651 (The Scripps Research Institute Molecular Screening Center, 2011).
Calls of active or inactive are those of the source. No stated cut-off is given here; in the data, active means inhibition above about 65%; inactive means the rest.

tested on: Fam108b; experiment: Fam108b inhibitors and proteome off-target selectivity – biochemical, gel-based ABPP, recombinant soluble Fam108b, HTS hits, complex proteome, late-stage follow-up (AID 588651); details: FP-rhodamine labeling in proteome, at 20 µM, active compounds read high;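 further: Fam108b spiked into mouse brain membrane proteome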

inhibition, active:
Nc1c(S(=O)(=O)c2cccc(Cl)c2)c2nc3ccccc3nc2n1N=Cc1ccc(O)c(O)c1 75%
O=C(Nc1cccc(-c2csc(Nc3ccc(Cl)cc3)n2)c1)c1cc([N+](=O)[O-])cc(C(F)(F)F)c1 65%
O=C(Nc1ccc(-c2csc(Nc3cccc(C(F)(F)F)c3)n2)cc1)c1cccc(C(F)(F)F)c1 95%
O=C(Nc1ccc(-c2csc(Nc3ccc(Cl)cc3)n2)cc1)c1cccc(C(F)(F)F)c1 95%
O=c1oc(-c2ccccc2F)nc2scc(-c3ccccc3)c12 98%
O=C(Nc1cccc(C(F)(F)F)c1)Nc1ccc(N2CCCC2)c(S(=O)(=O)Nc2ccccc2Cl)c1 98%
Cc1ccc(S(=O)(=O)N=C2C=C(Sc3ncn[nH]3)C(=O)c3ccccc32)cc1 90%
COc1cccc(C=NNc2nc(Nc3ccc([N+](=O)[O-])cc3)nc(N3CCCC3)n2)c1O 65%

inhibition, inactive:
Brc1csc(C=NNc2nc3ccccc3s2)c1 0%
CCNc1ccc2noc3c2c1C(=O)c1ccccc1-3 0%
COc1ccc(NC(=S)Nc2ccc3nsnc3c2)cc1 0%
O=[N+]([O-])c1ccc(NN=Cc2c[nH]c3ccccc23)c(S(=O)(=O)Nc2ccc(Cl)cc2)c1 0%
Oc1ccccc1-c1nc2c3ccccc3c3ccccc3c2[nH]1 0%
CC1CCCCN1S(=O)(=O)c1ccc(C(=O)Nc2ccccc2-c2nc3ccccc3[nH]2)cc1 (centres undefined) 50%
CCOC(=O)c1sc(NC(=O)Nc2ccc(Cl)cc2)cc1C 0%
CCc1ccc(S(=O)(=O)N=C2C=C(Sc3ncn[nH]3)C(=O)c3ccccc32)cc1 60%
Oc1ccc(C=NNc2ccnc3cc(Cl)ccc23)c(O)c1O 20%
CCCCCCCCCCCCCCCC[n+]1ccc(C=NO)cc1 0%
CCN(CC)c1ccc(C2Nc3cccc4cccc(c34)N2)c(O)c1 10%
COc1cccc(-n2c(SCc3cc(=O)oc4cc(O)c(O)cc34)nc3ccccc3c2=O)c1 10%
Nc1ccc2nc(-c3cccc(-c4nc5ccc(N)cc5[nH]4)c3)[nH]c2c1 30%
O=C1c2ccccc2-c2onc3ccc(NCCCn4ccnc4)c1c23 0%
N=c1oc2cc(O)ccc2cc1C(=O)Nc1ccc(Br)cc1 0%
O=S(=O)(c1cc(O)ccc1O)c1cccc2c(S(=O)(=O)c3cc(O)ccc3O)cccc12 10%
Cc1ccc2nc(CSc3nc(C)ccc3C#N)[nH]c2c1 50%
O=C(NN=Cc1ccc(O)cc1)c1cccc(NN=Cc2ccc(O)cc2)c1 60%
Nc1cc(C(=O)O)c(N)c2c1C(=O)c1ccccc1C2=O 0%
O=C(O)c1ccc(S(=O)(=O)/N=C2\C=C(Nc3ccccc3F)C(=O)c3ccccc32)cc1 0%
CCn1nc([N+](=O)[O-])c(C(C#N)c2nc3cc(C(F)(F)F)ccc3s2)c(Cl)c1=O (centres undefined) 0%
CCN(c1ccccc1)S(=O)(=O)c1ccc(NC(=O)c2nc(S(C)(=O)=O)ncc2Cl)cc1 0%
Cc1ccnc(N=Cc2nc(-c3ccccc3Br)oc2O)c1 7%
CCN(CC)S(=O)(=O)c1cc(NC(=O)COC(=O)c2sc3ccccc3c2Cl)ccc1C 10%
O=C(O)CCCNc1cc(N2CCN(C(=O)c3ccco3)CC2)c2noc3c2c1C(=O)c1ccccc1-3 40%
Brc1ccc(-c2csc(Nc3nc(-c4ccc(Br)cc4)cs3)n2)cc1 50%
